Consider 105 compounds from PubChem BioAssay AID504941 (Broad Institute, 2011).

Screen size: about 1,200 compounds; about 170 (14%) were called active. A selection follows. Entries with a potency or affinity are not part of this list. Values without a mark were called inactive. The rule behind the calls is not given here.

The experiment can be described thus: E. coli Tat export inhibitors, dose response, cherry-pick, set 2, plate reader (AID 504941). As to conditions: E. coli Tat transport reporter; series mostly up to 38 µM; activity change, negative = inhibition: at the top concentration.
Turning to `COc1ccc(OC)c(NC(=O)NCc2cccnc2)c1`, the “activity change, negative = inhibition” value is 6.95%.
With `CN(CC(=O)NCCN1CCOCC1)S(=O)(=O)c1ccc(Cl)cc1` the figure was 0.713%; with `Cc1cc(=O)[nH]c(Sc2c(-c3ccccc3)c3ccccc3[nH]c2=O)n1`, 2.85%; with `CN1CCN(c2cc3c(cc2F)c(=O)c(C(=O)O)cn3CCF)CC1`, -97.2%.
The result for `Cc1ccc(S(=O)(=O)N2CCC(C(=O)Nc3nnc(C)s3)CC2)cc1` reads 0.142%; that for `CC(C(=O)NC1CCCC1)N1CCN(S(=O)(=O)c2ccc(C(C)(C)C)cc2)CC1` (stereo not given), -20.3%.
For `O=C(CCSc1nnc(-c2ccco2)o1)N1CCOCC1`, the “activity change, negative = inhibition” value was -14.4%.
On to `CCc1ccc(-c2cc(C(=O)Nc3ccc(S(=O)(=O)NC(C)=O)cc3)c3ccccc3n2)cc1`, for which the “activity change, negative = inhibition” value was -2.02%.
`CC(=O)c1ccc(NC(=O)C2CCCN2S(=O)(=O)c2cccc3cccnc23)cc1` (stereo not given): the “activity change, negative = inhibition” value was 16.2%.
In the case of `CN(c1ccccc1)S(=O)(=O)c1cccc(NC(=O)CN2C(=O)NC3(CCCC3)C2=O)c1`, the “activity change, negative = inhibition” value was -4.76%.
In the case of `CC1(C)C2CCC1(C)C(NC(=O)/C=C/c1ccccc1)C2` (stereo not given), the “activity change, negative = inhibition” value is 3.31%.
The result for `COc1ccccc1NC(=S)NC(=O)C(C)C` reads 23.3%.
With `COc1ccc(Nc2nc3ccccc3nc2-n2nc(C)cc2C)cc1` the figure was 13.7%.
In the case of `COc1cc(NC(=O)C2CCCCC2)c(OC)cc1NC(=O)c1ccco1`, the “activity change, negative = inhibition” value is -1.98%.
In the case of `Cc1ccc(-c2cc(C(F)F)n3ncc(C(=O)Nc4ccc(S(=O)(=O)Nc5ccccc5C)cc4)c3n2)cc1`, the “activity change, negative = inhibition” value is -1.66%.
For `Oc1c(Cl)cc(Cl)cc1C1Nc2ccccc2-n2cccc21` (stereo not given), the “activity change, negative = inhibition” value is -22.8%.
With `O=C(Nc1ccc2c(c1)OCCO2)C1CCCN(S(=O)(=O)c2cccnc2)C1` (stereo not given) the figure was 11.9%; with `O=C(c1cccnc1)C1CCCN(Cc2nc(Cc3ccccc3)no2)C1` (stereo not given), 2.5%.
The result for `CN1CCN(c2ccc(S(=O)(=O)N3CCCCC3)cc2NC(=O)c2cccc([N+](=O)[O-])c2)CC1` reads -5.17%.
For the compound `COc1c2ccoc2nc2c(OC)c(OC[C@@H](O)C(C)(C)O)ccc12`, the “activity change, negative = inhibition” value was 27.5%.
With `Cc1ccnc(SCC(=O)c2cccs2)n1`, the “activity change, negative = inhibition” value is -5.46%.
As for `CC(=O)c1cc(CN2CCN(C3CCCCC3)C(CCO)C2)cs1` (stereo not given), the “activity change, negative = inhibition” value was 5.91%.
With `O=C1/C(=C/c2cccnc2)Oc2cc(OS(=O)(=O)c3ccccc3)ccc21` the figure was 19.7%; with `COc1cccc(NC(=O)c2cccc(C(=O)Nc3cccc(OC)c3)n2)c1`, -9.91%; with `Cc1ccc(S(=O)(=O)NC(C)(C)CSc2nnc(Nc3ccccc3)s2)cc1`, -11.6%.
In the case of `CN1CCC(=NNC(=O)C(=O)Nc2cccc(Br)c2)CC1`, the “activity change, negative = inhibition” value is 25.9%.
The result for `Cc1ccc(C)c(NC(=O)CN(C)C(=O)c2cccc(S(=O)(=O)N(C)C)c2)c1` reads 8.53%; that for `Cc1ncc(CN2CCN(CCC(C)C)C(CCO)C2)s1` (stereo not given), 8.33%.
For `COc1ccc(C(=O)NC2(C(F)(F)F)C(=O)Nc3c2c(=O)[nH]c(=O)n3CCc2ccc(OC)c(OC)c2)cc1` (stereo not given), the “activity change, negative = inhibition” value was 0.11%.
The result for `CC(C)OCC(O)CN1CCN(CC(O)COc2ccc3c(c2)OCO3)CC1` (stereo not given) reads 10.6%; that for `CCCCN(C)C(=O)c1cc2cc([N+](=O)[O-])cc(OC)c2oc1=O`, 8.79%; that for `Cc1cccc(N(CC(=O)NC2CCCC2)C(=O)CCCC(=O)Nc2ccccn2)c1`, 2.32%.
Consider `CCCCn1c(N)c(N(CCOC)C(=O)COC(=O)C(C)Oc2ccc(Cl)cc2)c(=O)[nH]c1=O` (stereo not given), for which the “activity change, negative = inhibition” value was 21%.
For `O=C(Nc1nnc(S(=O)(=O)N2CCCCCC2)s1)c1ccccc1Br`, the “activity change, negative = inhibition” value is -23.6%.
`C=CCn1c(SCC(=O)NCc2ccc3c(c2)OCO3)nnc1-c1cccnc1`: the “activity change, negative = inhibition” value is 7.67%.
Turning to `COC(=O)C[C@H]1c2cc(F)cc(F)c2S(=O)(=O)N1C1CCN(Cc2ccccc2)CC1`, the “activity change, negative = inhibition” value was 1.35%.
Take `NC(=O)C1CCN(C(=O)c2ccco2)CC1`: the “activity change, negative = inhibition” value was -11.7%.
With `NC(=O)C1CCN(C(=O)CSc2nc3ccccc3o2)CC1` the figure was 12.3%; with `O=C(CCSc1ccccc1)N1CCN(C(=O)c2ccco2)CC1`, -12.1%; with `O=C(CCc1nc2cccnc2n1Cc1ccccc1)N1CCOCC1`, 0.529%.
`CN(Cc1ccccc1)c1ncnc2sccc12`: the “activity change, negative = inhibition” value was 1.04%.
The result for `COC(=O)c1sccc1NC(=O)c1ccc2c(c1)OCO2` reads 12.6%.
With `Cc1ccccc1C(=O)N1CCN(c2ccc(NC(=S)NC(=O)c3cccs3)cc2)CC1` the figure was 17.9%.
For `Cc1ccccc1C(=O)N1CCC(C(=O)Nc2ccccc2Cl)CC1`, the “activity change, negative = inhibition” value was 18.5%.
The result for `O=C(CC1SCCNC1=O)Nc1cccc(Cl)c1` (stereo not given) reads 6.89%; that for `COc1cccc(CN2CCN(Cc3cc(OC)c(OC)cc3[N+](=O)[O-])CC2)c1`, 2.59%; that for `COc1ccc(CCN2C(=O)CC(NNC(=O)c3ccc(F)cc3)C2=O)cc1OC` (stereo not given), 4.71%.
The result for `Cc1cc(C(=O)NNC(=O)c2ccc(F)cc2)c(C)s1` reads 26.3%; that for `Cc1nc(Cl)c(C(=O)NCc2ccccc2)c(C)c1Cl`, -2.15%; that for `Cc1nn(Cc2ccccc2)c(C)c1NC(=O)c1noc2c1CCc1ccccc1-2`, 15.8%.
The result for `CCOc1cccc(=O)c2c(C)n(-c3ccc(C(=O)O)cc3)c(C)c12` reads 14.2%; that for `O=C(CCCc1ccccc1)Nc1ccc2c(c1)OCCO2`, 9.47%; that for `O=C(O)CC(NCc1ccco1)C(=O)OCCc1ccccc1` (stereo not given), 26.3%.
`Cc1cc(C)c2oc(=O)cc(CN3CCN(Cc4ccc5c(c4)OCO5)CC3)c2c1`: the “activity change, negative = inhibition” value is 4.31%.
With `C[C@H]1NC(=O)[C@@]2(C)[C@@H](c3ccccc3)[C@H]3COc4ccccc4[C@H]3N2C1=O` the figure was 15.3%.
With `CCOC(=O)[C@H]1[C@H]2COc3ccc(Cl)cc3[C@@H]2N2C(=O)[C@H](C)NC(=O)[C@@]12C` the figure was -1.43%; with `CC(=O)c1c(C)[nH]c(C(=O)CSc2nnc3ccccn23)c1C`, -0.324%.
With `CC(=O)Oc1ccc2c(c1)OC(c1ccccc1)CC21CC(C)(C)NC(=S)N1` (stereo not given) the figure was 15.6%.
Take `C=CCC[C@H](Cc1ccc(F)cc1)C(=O)OC[C@@H](C)NC(=O)[C@H](CC=C)CC(=O)NCCO`: the “activity change, negative = inhibition” value is -6.43%.
For the compound `Nc1nc2n(n1)C(c1cccc(Br)c1)CC(c1ccccc1)N2` (stereo not given), the “activity change, negative = inhibition” value was 23%.
With `CC(Oc1ccc2c(-c3ccccc3)cc(=O)oc2c1)C(=O)NCCCN1CCOCC1` (stereo not given) the figure was 12.1%; with `COc1ccccc1N1CCN(CC(=O)Nc2ccc3c(c2)OCCO3)CC1`, 12.1%.
With `COc1cccc(CNC(=O)CN2C(=O)CCSc3ccc(S(=O)(=O)N4CCCC4)cc32)c1` the figure was -15.2%.
With `Cc1ccc(NC(=S)NCCC2=CCCCC2)cc1` the figure was 12.6%; with `O=C(NCc1ccccc1)c1ccc(CS(=O)(=O)c2ccccc2)o1`, 16.7%.
With `CCC1CCCCN1Cc1nc2c(c(=O)n(C)c(=O)n2C)n1CCCc1ccccc1` (stereo not given), the “activity change, negative = inhibition” value was -2%.
With `Cc1onc(C(=O)NCc2ccc(F)cc2)c1[N+](=O)[O-]` the figure was -1.08%.
The result for `O=C(CCC1CCCCC1)NCCN1CCOCC1` reads -15.1%; that for `COCCCN=C(c1ccco1)n1c(=S)nc(-c2ccco2)n(CCCOC)c1=S`, 3.59%.
The result for `O=C(CN1CCC(c2nc3ccccc3s2)CC1)NCc1cccs1` reads 12.7%; that for `O=C(Nc1ccc(C(=O)O)cc1)/C(=C\C=C\c1ccccc1)NC(=O)c1ccccc1Br`, -14.1%.
As for `O=C(Nc1cc(S(=O)(=O)N2CCOCC2)ccc1N1CCCC1)c1ccc(Cl)cc1`, the “activity change, negative = inhibition” value is 2.62%.
With `Cc1cc(Oc2nc3c(C)cccn3c(=O)c2/C=C(\C#N)S(=O)(=O)c2ccc(Cl)cc2)ccc1Cl` the figure was 2.58%.
Turning to `CCOC(=O)C1=C(C)Nc2ncnn2C1c1cc(Br)ccc1F` (stereo not given), the “activity change, negative = inhibition” value was 5.94%.
The result for `COc1ccc(NC(=O)C2CCN(Cc3cnn(-c4ccccc4)c3-n3cccc3)CC2)cc1OC` reads 21%; that for `Cc1ccn(C(=O)c2ccc(NC(=O)C3CC3)cc2)n1`, -12.2%.
On to `O=C(CSc1cccc2cccnc12)N/N=C/c1ccncc1`, for which the “activity change, negative = inhibition” value is 35.7%.
With `Clc1ccccc1CSc1nnc(-c2cccnc2)n1Cc1ccco1` the figure was -3.85%; with `CCN(CC)CC(=O)Nc1ccc(C)cc1C(=O)c1ccccc1`, 6.54%.
With `COc1ccccc1NC(=O)NCCCCc1ccccc1`, the “activity change, negative = inhibition” value is -5.9%.
`COc1ccc(CCNCC(O)COc2c(C)cccc2C)cc1OC` (stereo not given): the “activity change, negative = inhibition” value is 2.06%.
Consider `COCCNc1nc(N)c([N+](=O)[O-])c(NCC2CCCO2)n1` (stereo not given), for which the “activity change, negative = inhibition” value was -13.9%.
For `CCOC(=O)c1sc(-c2ccccc2)cc1NC(=O)Nc1ccc([N+](=O)[O-])cc1`, the “activity change, negative = inhibition” value was 12.2%.
Turning to `O=C1c2cccc3cccc(c23)C(=O)N1CC1CCN(CC(O)COc2ccc3ccccc3c2)CC1` (stereo not given), the “activity change, negative = inhibition” value is 5.9%.
With `COC(=O)COc1cccc(NC(=O)c2cccc(C)c2)c1` the figure was -3.33%; with `Cc1cccc(OCC(O)Cn2c(=N)n(CCN3CCOCC3)c3ccccc32)c1` (stereo not given), -7%.
The result for `CCCc1[nH]nc2c1C(c1ccc(OC(=O)c3ccco3)cc1)C(C#N)=C(N)O2` (stereo not given) reads 1.36%; that for `O=C1c2ccccc2NC(c2ccc(Cl)cc2Cl)N1O` (stereo not given), 58.2%; that for `CCOc1cc(/C=N/NC(=O)C(=O)NCc2cccnc2)ccc1O`, -1.14%.
As for `S=c1[nH]nc(-c2cccnc2)n1C1CCCCC1`, the “activity change, negative = inhibition” value is 0.199%.
For `O=S(=O)(NC1CCCCC1)c1ccc(Cl)s1`, the “activity change, negative = inhibition” value was 6.67%.
With `CCC(C)OC1OC(CO)C(O)C(O)C1NC(C)=O` (stereo not given) the figure was 0.148%.
With `C[C@@H]1C(c2ccc(F)cc2)=NN(c2ccccc2)[C@H]1C(=O)N1CCOC1=O` the figure was 12.3%; with `CCN(CC)S(=O)(=O)N1CCC(C(=O)NC2CCCC2)CC1`, 1.37%; with `O=C(Nc1ccccc1F)C1CCN(C(=O)Cc2ccccc2)CC1`, -21.2%.
The result for `CCOc1cc(C(=O)N2CCCN(C)CC2)cc(OCC)c1OCC` reads 17.2%; that for `COC(=O)c1sc(NC(=O)CSc2nnnn2-c2ccc(C)cc2C)nc1C`, 13.6%; that for `CN1CC(c2ccccc2Cl)C2(COc3ccccc3C2=O)C12C(=O)Nc1ccccc12` (stereo not given), 39.1%.
Consider `CC1(C)c2ccccc2N2CC(=O)NC21/C=C/c1ccco1` (stereo not given), for which the “activity change, negative = inhibition” value is 29.5%.
Regarding `CCc1ccc(C(=O)Nc2ccc(S(=O)(=O)Nc3nc(C)cc(C)n3)cc2)o1`, the “activity change, negative = inhibition” value was 5.66%.
The result for `Cc1ccc2nc(C(=O)O)c(C(=O)O)nc2c1` reads 18.6%; that for `O=C(Cn1c(=O)oc2cc(S(=O)(=O)N3CCc4ccccc43)ccc21)N1CCCCC1`, 0.63%; that for `O=C(Cn1nnc(-c2ccccc2)n1)N/N=C/c1cccc([N+](=O)[O-])c1O`, 35%.
With `COc1ccccc1N(CC(=O)NC1CCCC1)C(=O)c1csnn1` the figure was 25.7%.
The result for `Cc1cc(=O)oc2cc(OCC(=O)OCC(=O)N3CCc4ccccc43)ccc12` reads 0.129%.
